From PubChem BioAssay (Tox21)
Results filed as inconclusive are left out. Active and inactive are the calls of the source. Unless noted, calls come from the whole dose curve; as a rule, active = well fitted curve in the direction sought with a large enough effect in the repeat runs; inconclusive = weak or mixed curves; inactive = no such curve, though single readings can be large; an effect the other way counts as inactive or inconclusive.

Experiments:
[1] = A CellTox Green Cytotoxicity Assay to monitor cytotoxicity in HEK293 cells - 32 hour (AID 1224881); note: nearly all actives have a fitted effect of over 40% in size; note: potency is the fitted concentration of half-maximal effect
How it was run: (§1)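 Fluorescence intensity, read at 0, 8, 16, 24, 32 and 40 h of compound treatment, reflected dye binding to DNA of dead HEK293 cells; compounds (23 nL, DMSO) were added 5 h after plating cells with reagent.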

[2] = A CellTox Green Cytotoxicity Assay to monitor cytotoxicity in HepG2 cells - 0 hour (AID 1224882); note: nearly all actives have a fitted effect of over 35% in size
How it was run: (§2)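 Using 1536-well format, dye-containing HepG2 suspension was seeded, allowed 5 h at 37 C/5% CO2, dosed by pintool with compounds, positive and negative controls, and imaged for fluorescence across 40 h.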

[3] = A CellTox Green Cytotoxicity Assay to monitor cytotoxicity in HEK293 cells - 8 hour (AID 1224884); note: nearly all actives have a fitted effect of over 35% in size
How it was run: as §1

[4] = qHTS RealTime-Glo MT Cell Viability Assay in HepG2 cells - 16 hour (AID 1224885); note: nearly all actives have a fitted effect of over 50% in size
How it was run: (§3)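 Compound treatment began 5 h after plating HepG2 cells (600/well) with NanoLuc luciferase and prosubstrate. Plates stayed at 37 C for 40 h; luminescence was captured at six time points, 0 h through 40 h.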

[5] = qHTS RealTime-Glo MT Cell Viability Assay in HEK293 cells - 24 hour (AID 1224886); note: top concentration of the series differs between compounds; nearly all actives have a fitted effect of over 50% in size
How it was run: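 Quantitative high-throughput screen of the Tox21 10K library in HEK293: cells and RealTime-Glo reagents plated together, compound added at 5 h, luminescence monitored through 40 h at 37 C.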

[6] = qHTS RealTime-Glo MT Cell Viability Assay in HEK293 cells - 8 hour (AID 1224887); note: nearly all actives have a fitted effect of over 50% in size; note: potency is the fitted concentration of half-maximal effect
How it was run: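 Viable HEK293 cells reduce a cell-permeant prosubstrate; the product diffuses out and is consumed by NanoLuc in the medium to give light. Compounds went in after a 5 h incubation and plates were read over the treatment course.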

[7] = A CellTox Green Cytotoxicity Assay to monitor cytotoxicity in HEK293 cells - 16 hour (AID 1224888); note: nearly all actives have a fitted effect of over 35% in size; note: potency is the fitted concentration of half-maximal effect
How it was run: as §1

[8] = qHTS RealTime-Glo MT Cell Viability Assay in HepG2 cells - 0 hour (AID 1224889); note: nearly all actives have a fitted effect of over 50% in size
How it was run: as §3

[9] = qHTS assay to identify small molecule antagonists of the estrogen receptor alpha (ER-alpha) signaling pathway using the BG1 cell line in the presence of 0.1 nM 17-beta-estradiol - cell viability counter screen (AID 1259241); note: nearly all actives have a fitted effect of over 40% in size
How it was run: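 Cells were plated and left 24 hr, compounds in DMSO were pinned in, 17beta-estradiol was added to 0.1 nM final, and after 22 hr CellTiter-Fluor reagent was added for 30 min before fluorescence was read.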

[10] = qHTS assay to identify small molecule antagonists of the androgen receptor (AR) signaling pathway using the MDA cell line in the presence of 0.5 nM R1881 - cell viability counter screen (AID 1259242); note: nearly all actives have a fitted effect of over 45% in size
How it was run: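 Viability of MDA-kb2 cells was multiplexed with the luciferase AR readout; after 16 hr with compounds and R1881 at 0.5 nM final, CellTiter-Fluor fluorescence was recorded.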

[11] = target: Estrogen receptor (Homo sapiens) (UniProt P03372); experiment: qHTS assay to identify small molecule antagonists of the estrogen receptor alpha (ER-alpha) signaling pathway using the BG1 cell line in the presence of 0.1 nM 17-beta-estradiol (AID 1259244); note: nearly all actives have a fitted effect of over 50% in size
How it was run: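 Estradiol at 0.1 nM (final) stimulates the endogenous ER-alpha of VM7Luc4E2 cells carrying an ERE-driven luciferase; compounds are co-incubated 22 h at 37C and luciferase output quantified by luminescence.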

[12] = qHTS assay to identify small molecule phospholipidosis (PLD) inducers (AID 1259344; active = well fitted curve in the direction sought with a large enough effect; an effect the other way counts as inactive or inconclusive)
How it was run: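 Fluorescent phospholipid staining (LipidTOX Red) measured by automated microscopy in fixed HepG2 cells after 24 h treatment; nuclei counterstained with Hoechst 33342; amiodarone as reference inducer.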

[13] = qHTS assay to identify small molecule HDAC inhibitors (AID 1259364);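 note: wild-type HCT-116 cells with endogenous class I/II HDAC activity; top concentration of the series differs between compounds; nearly all actives have a fitted effect of over 45% in size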
How it was run: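 Read-out: luminescence of HDAC-Glo I/II reagent, 30 min RT, reflecting class I/II deacetylase activity in whole HCT-116 cells pre-exposed 2 h to DMSO-dissolved compounds.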

[14] = qHTS assay to identify small molecule HDAC inhibitors - cell viability counter screen (AID 1259365)
How it was run: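 Counter screen in wild-type HCT-116 cells: compounds dissolved in DMSO are pin-transferred onto overnight-plated cells and left 2hr at 37C. ATP-based CellTiter-Glo luminescence then measures viable cells.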

[15] = qHTS assay to identify small molecule agonists of the sonic hedgehog signaling (Shh) pathway - cell viability counter screen (AID 1259366); note: nearly all actives have a fitted effect of over 50% in size
How it was run: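 Cells are plated at 2,000 per well and left 4hr at 37C, 5% CO2 before compound addition. After 23hr of treatment, CellTiter-Fluor reagent is added for 1hr at 37C and fluorescence is measured.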

[16] = qHTS assay to identify small molecule antagonists of the sonic hedgehog signaling (Shh) pathway - cell viability counter screen (AID 1259367); note: nearly all actives have a fitted effect of over 55% in size
How it was run: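 Using CellTiter-Fluor, viability of Gli1-Luc reporter 3T3 cells is read by fluorescence in the wells used for the Shh luciferase assay. Treatment lasts 23 hr with conditioned medium, then reagent 1 hr at 37C.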

[17] = qHTS assay to identify small molecule agonists of the sonic hedgehog signaling (Shh) pathway (AID 1259368; calls by dose curve;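 note: NIH/3T3-derived 3T3Gli1-Luc cells carrying a stable Gli1-driven firefly luciferase reporter; series mostly up to about 92 µM; nearly all actives have a fitted effect of over 15% in size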)
How it was run: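 A Gli1 transcriptional response element controlled firefly luciferase in 3T3Gli1-Luc cells. Compounds and a positive control were added 4 hr after plating, and cells were incubated a further 24 hr at 37 C before luminescence detection.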

[18] = A CellTox Green Cytotoxicity Assay to monitor cytotoxicity in HepG2 cells - 8 hour (AID 1224890); note: nearly all actives have a fitted effect of over 45% in size
How it was run: as §2

[19] = A CellTox Green Cytotoxicity Assay to monitor cytotoxicity in HepG2 cells - 32 hour (AID 1224883); note: nearly all actives have a fitted effect of over 50% in size
How it was run: as §2

[20] = target: Androgen receptor (Homo sapiens) (UniProt P10275); experiment: qHTS assay to identify small molecule antagonists of the androgen receptor (AR) signaling pathway using the MDA cell line in the presence of 0.5 nM R1881 (AID 1259243); note: nearly all actives have a fitted effect of over 50% in size
How it was run: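 Reporter cells cultured without CO2 receive test chemicals, then 0.5 nM R1881 final; after 16 hr at 37C, ONE-Glo is added and light output recorded.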
% is set by controls: 0 for no effect and ±100 for the full control effect.

Sequence of Estrogen receptor (Homo sapiens) (P03372 whole entry, looked up): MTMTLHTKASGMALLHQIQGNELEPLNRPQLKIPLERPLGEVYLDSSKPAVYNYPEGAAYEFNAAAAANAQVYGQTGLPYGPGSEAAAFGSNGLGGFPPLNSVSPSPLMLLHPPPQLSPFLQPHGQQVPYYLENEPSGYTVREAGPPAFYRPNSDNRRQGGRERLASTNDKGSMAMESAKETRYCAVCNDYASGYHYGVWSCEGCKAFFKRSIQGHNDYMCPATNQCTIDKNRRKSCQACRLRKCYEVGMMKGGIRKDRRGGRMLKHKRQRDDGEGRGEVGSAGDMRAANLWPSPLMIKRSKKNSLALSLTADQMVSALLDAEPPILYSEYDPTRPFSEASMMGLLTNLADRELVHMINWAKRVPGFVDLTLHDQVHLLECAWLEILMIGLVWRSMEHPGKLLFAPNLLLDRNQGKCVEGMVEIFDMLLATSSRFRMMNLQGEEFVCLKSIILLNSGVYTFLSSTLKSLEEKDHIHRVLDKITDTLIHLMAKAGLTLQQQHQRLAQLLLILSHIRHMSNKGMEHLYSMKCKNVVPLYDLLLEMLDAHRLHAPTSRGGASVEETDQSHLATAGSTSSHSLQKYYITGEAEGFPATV
Sequence of Androgen receptor (Homo sapiens) (P10275 whole entry, looked up): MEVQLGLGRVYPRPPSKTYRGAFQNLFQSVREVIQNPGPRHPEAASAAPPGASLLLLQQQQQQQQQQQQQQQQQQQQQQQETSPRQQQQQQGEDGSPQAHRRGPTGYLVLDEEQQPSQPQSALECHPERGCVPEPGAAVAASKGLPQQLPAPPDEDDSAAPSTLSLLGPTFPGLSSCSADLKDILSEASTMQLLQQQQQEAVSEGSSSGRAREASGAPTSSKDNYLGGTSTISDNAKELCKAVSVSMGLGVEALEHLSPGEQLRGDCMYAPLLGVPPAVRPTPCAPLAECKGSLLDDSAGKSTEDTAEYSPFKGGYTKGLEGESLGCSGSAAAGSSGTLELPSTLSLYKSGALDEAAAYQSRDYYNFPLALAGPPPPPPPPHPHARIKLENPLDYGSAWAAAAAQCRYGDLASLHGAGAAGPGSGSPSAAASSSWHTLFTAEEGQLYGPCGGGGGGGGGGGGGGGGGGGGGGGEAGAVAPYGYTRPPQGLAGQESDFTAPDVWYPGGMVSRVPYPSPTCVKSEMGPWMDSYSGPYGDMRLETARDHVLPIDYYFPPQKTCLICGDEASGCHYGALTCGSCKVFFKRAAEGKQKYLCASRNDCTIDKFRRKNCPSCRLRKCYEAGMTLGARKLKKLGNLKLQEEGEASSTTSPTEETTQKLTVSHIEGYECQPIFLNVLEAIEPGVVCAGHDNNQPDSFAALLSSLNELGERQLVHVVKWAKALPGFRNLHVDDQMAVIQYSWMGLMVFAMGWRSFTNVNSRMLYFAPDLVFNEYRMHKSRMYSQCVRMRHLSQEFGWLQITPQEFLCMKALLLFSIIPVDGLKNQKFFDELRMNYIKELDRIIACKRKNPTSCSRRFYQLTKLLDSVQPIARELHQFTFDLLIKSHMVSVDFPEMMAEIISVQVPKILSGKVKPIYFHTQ

COC(=O)C1=CCCN(C)C1
inactive: Potency [1] | outcome [2] | Potency [3] | Potency [4] | Potency [5] | Potency [6] | Potency [7] | Potency [8] | outcome [9] | outcome [10] | Potency [11] | outcome [12] | Potency [13] | outcome [14] | Potency [15] | Potency [16] | outcome [17]

CNCC(=O)c1ccc(O)c(O)c1
inactive: Potency [1] | outcome [2] | Potency [3] | Potency [4] | Potency [5] | Potency [6] | Potency [7] | Potency [8] | Potency [18] | outcome [10] | Potency [11] | PLD induction [12] -2.28% [at 7.66 µM] | Potency [13] | outcome [14] | Potency [15] | Potency [16] | outcome [17]

CCCSC(=O)N(CCC)CCC
inactive: Potency [1] | outcome [2] | Potency [3] | Potency [4] | Potency [5] | Potency [6] | Potency [7] | Potency [8] | Potency [18] | outcome [9] | outcome [10] | Potency [13] | outcome [14] | Potency [15] | Potency [16] | outcome [17]

N#CC(Cl)(Cl)Cl
inactive: Potency [1] | Potency [19] | Potency [3] | Potency [4] | Potency [5] | Potency [6] | Potency [7] | Potency [8] | Potency [18] | outcome [9] | outcome [10] | Potency [20] | Potency [11] | Potency [13] | outcome [14] | Potency [15] | Potency [16]

CC(C)CC(N(C)C)C1(c2ccc(Cl)cc2)CCC1 (stereo not given)
active: Potency [1] 23.9 µM | Potency [7] 21.3 µM
inactive: outcome [2] | Potency [4] | Potency [8] | Potency [18] | outcome [10] | outcome [12] | Potency [13] | outcome [14] | Potency [15] | Potency [16] | outcome [17]

C[C@H]1CCC[C@H](O)CCCCCc2cc(O)cc(O)c2C(=O)O1
inactive: Potency [1] | outcome [2] | Potency [3] | Potency [4] | Potency [7] | Potency [8] | outcome [9] | outcome [10] | outcome [12] | Potency [13] | outcome [14] | outcome [17]
active: Potency [6] 27.7 µM

CCOP(=S)(OCC)SCSc1ccc(Cl)cc1
inactive: Potency [1] | Potency [19] | Potency [3] | Potency [4] | Potency [5] | Potency [6] | Potency [7] | Potency [18] | outcome [9] | outcome [10] | Potency [11] | PLD induction [12] -3.38% [at 7.66 µM] | Potency [13] | outcome [14] | Potency [15] | Potency [16]

C(CCOCC1CO1)COCC1CO1 (stereo not given)
inactive: Potency [1] | outcome [2] | Potency [3] | Potency [4] | Potency [6] | Potency [8] | Potency [18] | outcome [9] | outcome [10] | Potency [11] | Potency [13] | outcome [14] | Potency [15] | Potency [16] | outcome [17]

ClC(Br)Br
inactive: Potency [1] | Potency [19] | Potency [3] | Potency [4] | Potency [5] | Potency [6] | Potency [7] | Potency [8] | Potency [18] | outcome [9] | outcome [10] | Potency [11] | Potency [13] | outcome [14] | Potency [15] | Potency [16]
